This excerpt belongs to a sample that is enriched for hits.
PKM2 inhibitor = blocks activity of human pyruvate kinase M2 | P14618 | Potency, µM (titrated, usually from 57.5 µM), for inactives: at the top dose activity change, negative = inhibition, most hits filed as inhibitors | 0.058% of 260,000 active | purified PKM2, ATP generation, Kinase-Glo luminescence | AID 1634; active = well fitted inhibition curve with a large enough effect; note: nearly all actives have a fitted effect of over 60% in size
Target sequence (P14618 whole entry, looked up): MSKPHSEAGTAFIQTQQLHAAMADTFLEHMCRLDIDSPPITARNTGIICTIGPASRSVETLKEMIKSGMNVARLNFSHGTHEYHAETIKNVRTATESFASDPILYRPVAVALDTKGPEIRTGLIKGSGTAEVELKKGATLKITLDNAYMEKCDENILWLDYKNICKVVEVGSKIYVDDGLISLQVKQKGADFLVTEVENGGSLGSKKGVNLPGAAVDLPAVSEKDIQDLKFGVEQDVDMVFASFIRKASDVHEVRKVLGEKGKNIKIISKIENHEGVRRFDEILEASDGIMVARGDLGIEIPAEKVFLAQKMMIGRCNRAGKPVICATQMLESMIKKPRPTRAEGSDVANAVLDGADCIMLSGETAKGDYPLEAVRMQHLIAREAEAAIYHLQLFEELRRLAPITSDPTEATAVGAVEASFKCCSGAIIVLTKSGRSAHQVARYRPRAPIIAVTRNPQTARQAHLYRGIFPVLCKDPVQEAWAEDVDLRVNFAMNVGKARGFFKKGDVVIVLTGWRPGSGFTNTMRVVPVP
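Coupled luciferase luminescence (Kinase-Glo) detects ATP generated from 0.1 mM ADP and 0.5 mM PEP in imidazole buffer pH 7.2 with KCl, MgCl2; 1 h at room temperature. Enzyme at intermediate activity; normalized to uninhibited and no-enzyme controls.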
Active calls of the source: *. Potency is the fitted concentration of half-maximal effect.

SMILES	PKM2 inhibitor
NS(=O)(=O)c1cccc(NC(=O)CCS(=O)(=O)c2ccc(Cl)cc2)c1	39%
CC(C)(CNC(=O)c1ccc(S(=O)(=O)N2CCCC2)cc1)N1CCOCC1	129%
COc1ccc(C(=O)O/N=C(\N)Cc2ccc(Cl)cc2)cc1OC	52%
Cc1ccsc1C(=O)N/N=C/c1ccc2c(c1)OCO2	13µM*
COc1cccc(-c2nc(-c3ccccn3)no2)c1	14µM*
COc1cccc(NC(=O)CSc2ccccn2)c1	49%
CCOc1ccc(CNc2cccc(SC)c2)cc1	77%
COc1ccc(-n2c(SCC(=O)O)nnc2-c2ccc(NC(=O)c3ccccc3)cc2)cc1	40%
c1ccc2c(c1)Cc1cc3cc4c(cc3nc1-2)OCO4	8.9µM*
O=C(NCCc1c[nH]c2ccccc12)C1CCCN(S(=O)(=O)c2ccccc2)C1 (stereo not given)	37%
O=C(Nc1cccc(C(=O)O)c1)/C(=C\c1ccco1)NC(=O)c1ccc(Br)o1	48%
Cc1noc(/C=C/c2ccco2)c1S(=O)(=O)N1CCC(C(=O)N2CCc3ccccc3C2)CC1	89%
COc1ccc(CNC(=O)c2c(C)nc3ccccn23)cc1	43%
c1ccc2nc(-c3nc4ccccc4o3)ccc2c1	18µM*
O=C(NCCc1ccccc1)c1c(O)c2ccccc2[nH]c1=O	36%
COc1ccc(C(=O)O/N=C(/C)c2cccs2)cc1	14µM*
Cc1cccc(NC(=O)c2onc3c2CCCC3)n1	13µM*
Cc1cc2[nH]c(=O)c(=O)[nH]c2cc1S(=O)(=O)Nc1ccccc1F	67%
O=[N+]([O-])c1cc(O)c2ncccc2c1	39%
Fc1ccc(CSc2ncnc3ccccc23)cc1	98%
COc1cc(/C=C(\C#N)C(=O)Nc2ccc3c(c2)OCCO3)ccc1O	16%
CC(N)(C(=O)O)c1cccc(OCc2cccc(Cl)c2)c1 (stereo not given)	-8%
O=[N+]([O-])c1ccc(-n2nnnc2-c2ccccc2)cc1	31%
C(=C\c1nc2ccccc2[nH]1)/c1ccccc1	14µM*
CN(C1CCCCC1)S(=O)(=O)c1ccc(-c2ccccn2)s1	48%
SMILES	PKM2 inhibitor
Cc1ccc(OCc2nnc(SC(C)C(=O)O)n2-c2ccccc2)cc1 (stereo not given)	42%
CS(=O)(=O)c1sc(C#N)c2c1C(=O)CC(c1ccccc1)C2 (stereo not given)	35%
O=C(OCCN1C(=O)c2ccccc2C1=O)C1CCN(S(=O)(=O)c2cccs2)CC1	51%
O=C(CCc1ccccc1)N1CCN(S(=O)(=O)c2cccs2)CC1	83%
O=S(=O)(Nc1ccccc1)c1ccc(NS(=O)(=O)c2c(F)cccc2F)cc1	59%
Cc1ccc(N2C(=O)C3C4C=CC(CNC(=S)N5CCN(c6cccc(C)c6)C(C)C5)(O4)C3C2=O)cc1 (stereo not given)	38%
Cc1ccc2nc(C)cc(C(=O)N3CCCC(CO)(Cc4ccccc4C)C3)c2c1 (stereo not given)	32%
Cc1ccc(C=C2C(=O)c3ccccc3C2=O)o1	14µM*
Fc1ccc(-n2ncc3c(SCc4cccnc4)ncnc32)cc1	40%
CC(=O)N1N=C(c2ccc3ccccc3c2)OC12CCCC2	97%
COc1ccc(S(=O)(=O)NCc2cccnc2)cc1C	0%
Cc1ccc(S(=O)(=O)N2CCC(=O)N(CCOCc3ccc(Cl)cc3)CC2)cc1	37%
Cc1ccc2nc(-c3ccccn3)[nH]c2c1	16µM*
Cc1cc(NC(=O)CSc2nc3c(cc2C#N)CCCC3)no1	23%
COc1ccc(NC(=O)C(CCS(C)(=O)=O)NC(C)=O)cc1 (stereo not given)	63%
CCOc1cc(C(=O)NCCN2C(=O)S/C(=C\c3cccnc3)C2=O)cc(OCC)c1OCC	65%
COC(=O)c1cc(-c2ccc(C)o2)nc2ccccc12	56%
CC(C)(C)C(=O)/C(=C\c1ccc([N+](=O)[O-])cc1)n1cncn1	49%
Cn1c(=O)c2c(SCC(=O)Nc3nccs3)nc(C3CC3)nc2n(C)c1=O	37%
Cc1noc(C)c1S(=O)(=O)N1CCC(C(=O)Nc2ccccn2)CC1	39%
O=C(/C=C/c1ccc(Br)cc1)NC(=S)Nc1ccc(S(=O)(=O)Nc2nccs2)cc1	52%
CC(C)c1ccc(CN2CC(C(=O)Nc3ccccc3)CC2=O)cc1 (stereo not given)	2%
Cc1ccc(C(=O)O/N=C(\N)c2ccccn2)cc1	5.6µM*
CCCn1c(NC(=O)c2ccco2)nc2ccccc21	87%
COc1ccc2c(c1)-c1nc(NC(=O)c3cccs3)sc1CC2	1%
SMILES	PKM2 inhibitor
O=C(NCc1cccc(Cl)c1)N1CCN(S(=O)(=O)c2ccccc2F)CC1	72%
Cc1ccc(CCC(=O)Nc2nccs2)o1	90%
COc1ccc(NC(=O)c2cc([N+](=O)[O-])ccc2O)cc1	16µM*
COC(=O)C1CCN(S(=O)(=O)c2ccc(OC)cc2)CC1	36%
CC(=O)C1=C(c2cccc([N+](=O)[O-])c2)N(C(C)=O)n2c(C)nnc2S1	31%
CCN1C(=O)N/C(=C/c2ccc(C)o2)C1=O	40%
CCc1nc(SCC(=O)Nc2ccc(OC)cc2[N+](=O)[O-])n[nH]1	90%
COc1cc2c(cc1OC)CN(C(=O)c1ccc3[nH]c(C)c(C)c3c1)CC2	2%

Screening data: PubChem, National Center for Advancing Translational Sciences (NCATS)
